Source: the supplement of paper PMC11634586
Where a name gives a salt, the structure may show the parent alone. A number with no mark means an inactive call.

System: NCI-H1688
Experiment: inhibition of cell viability relative to untreated control (fraction); higher = stronger growth inhibition, active = 0.5 or more
Settings: 30 µM; 24 h
Procedure: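 Natural product library (TargetMol, 640 compounds) screened on NCI-H1688 SCLC cells at 30 µM for 24 h; viability by CCK-8 absorbance at 450 nm, normalised to untreated control and expressed as inhibition rate (fraction). Compounds with >50% reduction in viability were selected as hits.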

Row | Compound | inhibition of cell viability
1 | COc1cccc2c1cc([N+](=O)[O-])c1c(C(=O)O)cc3c(c12)OCO3 [Aristolochic Acid] | 0.49
2 | CC(C)=CCOc1c2occc2cc2ccc(=O)oc12 [Imperatorin] | 0.0251
3 | CC[C@H](C)[C@H]1O[C@]2(C=C[C@@H]1C)C[C@@H]1C[C@@H](C/C=C(\C)[C@@H](O[C@H]3C[C@H](OC)[C@@H](O[C@H]4C[C@H](OC)[C@@H](O)[C@H](C)O4)[C@H](C)O3)[C@@H](C)/C=C/C=C3\CO[C@@H]4[C@H](O)C(C)=C[C@@H](C(=O)O1)[C@]34O)O2.CO[C@H]1C[C@H](O[C@H]2[C@H](C)O[C@@H](O[C@@H]3/C(C)=C/C[C@@H]4C[C@@H](C[C@]5(C=C[C@H](C)[C@@H](C(C)C)O5)O4)OC(=O)[C@@H]4C=C(C)[C@@H](O)[C@H]5OC/C(=C\C=C\[C@@H]3C)[C@]54O)C[C@@H]2OC)O[C@@H](C)[C@@H]1O [Abamectin] | 1.01 (active)
4 | O=C1C[C@@H]2OCC=C3CN4CC[C@]56c7ccccc7N1[C@H]5[C@H]2[C@H]3C[C@H]46 [Strychnine Sulfate] | -0.193
5 | C[C@]12CCC(=O)C=C1CC[C@@H]1[C@@H]2CC[C@@]2(C)[C@H]1CC[C@]2(C)O [17-Methyltestosterone] | 0.403
6 | CN(CC(=O)O)C(=N)NP(=O)(O)O [Creatine phosphate disodium salt] | 0.256
7 | N#CCCN [3-Aminopropionitrile fumarate] | -0.137
8 | C[C@@H]1[C@H](O)[C@@H](C)/C=C/C=C/CC/C=C/C=C/C=C/C=C/[C@H](O[C@H]2O[C@@H](C)[C@H](O)[C@@H](N)[C@H]2O)C[C@@H]2O[C@](O)(C[C@@H](O)[C@H](O)CC[C@@H](O)C[C@@H](O)C[C@@H](O)CC(=O)O[C@H]1C)C[C@H](O)[C@H]2C(=O)O [Nystatin (Fungicidin)] | 0.267
9 | C=C[C@H]1CN2CC[C@H]1C[C@H]2[C@H](O)c1ccnc2ccccc12 [Cinchonidine] | -0.042
10 | CC(=O)O[C@H]1C(=O)[C@@]2(C)[C@H]([C@H](OC(=O)c3ccccc3)[C@]3(O)C[C@H](O)C(C)=C1C3(C)C)[C@]1(OC(C)=O)CO[C@@H]1C[C@@H]2O [Baccatin III] | 0.535 (active)
11 | COc1cc(OC)c(OC)cc1C=O [Asarylaldehyde] | -0.42
12 | COc1ccc(Cc2nccc3cc(OC)c(OC)cc23)cc1OC [Papaverine hydrochloride] | 0.205
13 | C=CCCCCCCCCC(=O)O[C@H]1CC[C@H]2[C@@H]3CCC4=CC(=O)C=C[C@]4(C)[C@H]3CC[C@]12C [Boldenone Undecylenate] | -0.203
14 | COc1ccc2c(c1)[nH]c1c(C)nccc12 [Harmine] | 0.462
15 | CCN1C[C@]2(OC(=O)c3ccccc3NC(C)=O)CC[C@H](OC)[C@@]34[C@@H]2C[C@@H]([C@@H]13)[C@@]1(O)C[C@H](OC)[C@H]2C[C@@H]4[C@]1(O)[C@H]2OC [Lappaconitine] | -0.0777
16 | CCC12C=CCN3CC[C@@]4(c5ccc(OC)cc5N(C)[C@H]4[C@@](O)(C(=O)OC)[C@@H]1OC(C)=O)[C@@H]32 (stereo not given in full) [Vindoline] | -0.0958
17 | COc1cc([C@@H]2c3cc4c(cc3[C@@H](O)[C@H]3COC(=O)[C@H]23)OCO4)cc(OC)c1O [4'-Demethylepipodophyllotoxin] | 0.568 (active)
18 | c1cc2c(cc1[C@H]1OC[C@H]3[C@@H]1CO[C@@H]3c1ccc3c(c1)OCO3)OCO2 [Sesamin] | -0.0637
19 | CN1[C@@H]2C[C@@H](OC(=O)[C@H](CO)c3ccccc3)C[C@H]1[C@@H]1O[C@@H]12 [Scopolamine HBr trihydrate] | 0.0269
20 | C[C@@H]1O[C@@H](O[C@H]2C[C@@H](O)[C@]3(CO)[C@H]4[C@H](O)C[C@]5(C)[C@@H](C6=CC(=O)OC6)CC[C@]5(O)[C@@H]4CC[C@]3(O)C2)[C@H](O)[C@H](O)[C@H]1O [Ouabain octahydrate] | 0.99 (active)

Row | Compound | inhibition of cell viability
21 | COc1cc(C2OCC3C(c4cc(OC)c(O[C@@H]5O[C@H](CO)[C@@H](O)[C@H](O)[C@H]5O)c(OC)c4)OCC23)cc(OC)c1O[C@H]1O[C@@H](CO)[C@H](O)[C@@H](O)[C@@H]1O (stereo not given in full) [Eleutheroside E] | 0.231
22 | O=C(/C=C/c1ccccc1)OC[C@H]1O[C@@H](O[C@@H]2OC=C[C@H]3[C@H](O)[C@@H]4O[C@]4(CO)[C@@H]23)[C@H](O)[C@@H](O)[C@@H]1O [Picroside I] | 0.253
23 | CC1=CC(=O)c2c(O)cccc2C1=O [Plumbagin] | 1 (active)
24 | O=c1ccc2cc(O[C@@H]3O[C@H](CO)[C@@H](O)[C@H](O)[C@H]3O)c(O)cc2o1 [Esculin] | -0.139
25 | COC1=C[C@@H]2[C@@H]3Cc4ccc(OC)c(O)c4[C@]2(CCN3C)CC1=O [Sinomenine hydrochloride] | -0.0195
26 | CN1[C@@H]2CC[C@H]1C[C@@H](OC(=O)[C@H](CO)c1ccccc1)C2 [L-Hyoscyamine] | 0.305
27 | CC1=C2C(=O)[C@H]3[C@@H](CC=C4C[C@@H](O)CC[C@@]43C)[C@@H]2CC[C@]12O[C@@H]1C[C@H](C)CN[C@H]1[C@H]2C [Jervine] | 0.601 (active)
28 | COc1cccc(C=O)c1OC [o-Veratraldehyde] | -0.267
29 | C[C@H]1CCC/C=C/[C@@H]2C[C@H](O)C[C@H]2[C@H](O)/C=C/C(=O)O1 [Brefeldin A] | 0.704 (active)
30 | COc1cc2c(c(OC)c1OC)-c1ccc(OC)c(=O)cc1[C@@H](NC(C)=O)CC2 [Colchicine] | 0.84 (active)
31 | CCC(=O)O[C@H]1CC[C@H]2[C@@H]3CCC4=CC(=O)CC[C@]4(C)[C@H]3CC[C@]12C [Testosterone propionate] | -0.173
32 | O=C(O)CC[N+](=O)[O-] [Bovinocidin] | -0.0746
33 | CC(=O)O[C@H]1[C@H]2[C@@H](OC(=O)Cc3ccccc3)[C@@H](C)C[C@]2(OC(C)=O)C(=O)/C(C)=C/[C@@H]2[C@H](CC[C@@]13CO3)C2(C)C [Euphorbiasteroid] | 0.499
34 | C[C@@H]1C[C@@H]([C@H](O)CC2CC(=O)NC(=O)C2)C(=O)[C@@H](C)C1 [Actidione] | 0.943 (active)
35 | CC(=O)O[C@H]1CC[C@H]2[C@@H]3CCC4=CC(=O)CCC4=C3C=C[C@]12C [Trenbolone acetate] | -0.43
36 | COc1cc2c3c(c1OC)-c1ccccc1C[C@H]3N(C)CC2 [Nuciferine] | 0.173
37 | C[C@]12CCC(=O)C=C1CC[C@@H]1[C@@H]2C(=O)C[C@]2(C)C(=O)CC[C@@H]12 [Adrenosterone] | -0.0418
38 | COc1ccc2c(c1O)-c1c(OC)c(OC)cc3c1[C@H](C2)N(C)CC3 [S-Isocorydine(+)] | 0.0897
39 | O=C1C=CC[C@@H]2[C@H]3CCC[N+]4([O-])CCC[C@@H](CN12)[C@@H]34 (stereo not given in full) [Oxysophocarpine] | -0.0366
40 | C#C[C@]1(O)CC[C@H]2[C@@H]3CCC4=CC(=O)CC[C@]4(C)[C@H]3CC[C@@]21C [Ethisterone] | 0.178
